Screening results: PubChem, several laboratories
GAA850 FXN act – activators of GAA850 frataxin (FXN) promoter | HEK293 lucGAA850 FXN promoter luciferase reporter, 24 h; percent of 10 µM SAHA response | activation, % at 6 µM | 0.56% of 360,000 active | AID 540364;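 active means activation above the average of all compounds screened plus 3 SD, cutoff fixed separately per campaign, cut at about 7.5% in these data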
SMARCA2 act – SMARCA2 function activation, primary screen; MG213 cells, MMTV-luciferase reporter, dexamethasone, overnight; activation, % at 9.1 µM; 1% of 370,000 active; AID 652017; in the data active means activation above about 7.8%
FAS TE block – blocks the thioesterase domain of human fatty acid synthase; AID 602261; inhibition, % at 15 µM; 0.67% of 360,000 active; P49327; recombinant FAS-TE, OMFH fluorogenic substrate, fluorescence endpoint;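 active means compounds whose normalised, plate-corrected inhibition of enzyme fluorescence in the single-dose primary screen is 50% or more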
Target sequence (P49327 whole entry, looked up, the tested form may be a part): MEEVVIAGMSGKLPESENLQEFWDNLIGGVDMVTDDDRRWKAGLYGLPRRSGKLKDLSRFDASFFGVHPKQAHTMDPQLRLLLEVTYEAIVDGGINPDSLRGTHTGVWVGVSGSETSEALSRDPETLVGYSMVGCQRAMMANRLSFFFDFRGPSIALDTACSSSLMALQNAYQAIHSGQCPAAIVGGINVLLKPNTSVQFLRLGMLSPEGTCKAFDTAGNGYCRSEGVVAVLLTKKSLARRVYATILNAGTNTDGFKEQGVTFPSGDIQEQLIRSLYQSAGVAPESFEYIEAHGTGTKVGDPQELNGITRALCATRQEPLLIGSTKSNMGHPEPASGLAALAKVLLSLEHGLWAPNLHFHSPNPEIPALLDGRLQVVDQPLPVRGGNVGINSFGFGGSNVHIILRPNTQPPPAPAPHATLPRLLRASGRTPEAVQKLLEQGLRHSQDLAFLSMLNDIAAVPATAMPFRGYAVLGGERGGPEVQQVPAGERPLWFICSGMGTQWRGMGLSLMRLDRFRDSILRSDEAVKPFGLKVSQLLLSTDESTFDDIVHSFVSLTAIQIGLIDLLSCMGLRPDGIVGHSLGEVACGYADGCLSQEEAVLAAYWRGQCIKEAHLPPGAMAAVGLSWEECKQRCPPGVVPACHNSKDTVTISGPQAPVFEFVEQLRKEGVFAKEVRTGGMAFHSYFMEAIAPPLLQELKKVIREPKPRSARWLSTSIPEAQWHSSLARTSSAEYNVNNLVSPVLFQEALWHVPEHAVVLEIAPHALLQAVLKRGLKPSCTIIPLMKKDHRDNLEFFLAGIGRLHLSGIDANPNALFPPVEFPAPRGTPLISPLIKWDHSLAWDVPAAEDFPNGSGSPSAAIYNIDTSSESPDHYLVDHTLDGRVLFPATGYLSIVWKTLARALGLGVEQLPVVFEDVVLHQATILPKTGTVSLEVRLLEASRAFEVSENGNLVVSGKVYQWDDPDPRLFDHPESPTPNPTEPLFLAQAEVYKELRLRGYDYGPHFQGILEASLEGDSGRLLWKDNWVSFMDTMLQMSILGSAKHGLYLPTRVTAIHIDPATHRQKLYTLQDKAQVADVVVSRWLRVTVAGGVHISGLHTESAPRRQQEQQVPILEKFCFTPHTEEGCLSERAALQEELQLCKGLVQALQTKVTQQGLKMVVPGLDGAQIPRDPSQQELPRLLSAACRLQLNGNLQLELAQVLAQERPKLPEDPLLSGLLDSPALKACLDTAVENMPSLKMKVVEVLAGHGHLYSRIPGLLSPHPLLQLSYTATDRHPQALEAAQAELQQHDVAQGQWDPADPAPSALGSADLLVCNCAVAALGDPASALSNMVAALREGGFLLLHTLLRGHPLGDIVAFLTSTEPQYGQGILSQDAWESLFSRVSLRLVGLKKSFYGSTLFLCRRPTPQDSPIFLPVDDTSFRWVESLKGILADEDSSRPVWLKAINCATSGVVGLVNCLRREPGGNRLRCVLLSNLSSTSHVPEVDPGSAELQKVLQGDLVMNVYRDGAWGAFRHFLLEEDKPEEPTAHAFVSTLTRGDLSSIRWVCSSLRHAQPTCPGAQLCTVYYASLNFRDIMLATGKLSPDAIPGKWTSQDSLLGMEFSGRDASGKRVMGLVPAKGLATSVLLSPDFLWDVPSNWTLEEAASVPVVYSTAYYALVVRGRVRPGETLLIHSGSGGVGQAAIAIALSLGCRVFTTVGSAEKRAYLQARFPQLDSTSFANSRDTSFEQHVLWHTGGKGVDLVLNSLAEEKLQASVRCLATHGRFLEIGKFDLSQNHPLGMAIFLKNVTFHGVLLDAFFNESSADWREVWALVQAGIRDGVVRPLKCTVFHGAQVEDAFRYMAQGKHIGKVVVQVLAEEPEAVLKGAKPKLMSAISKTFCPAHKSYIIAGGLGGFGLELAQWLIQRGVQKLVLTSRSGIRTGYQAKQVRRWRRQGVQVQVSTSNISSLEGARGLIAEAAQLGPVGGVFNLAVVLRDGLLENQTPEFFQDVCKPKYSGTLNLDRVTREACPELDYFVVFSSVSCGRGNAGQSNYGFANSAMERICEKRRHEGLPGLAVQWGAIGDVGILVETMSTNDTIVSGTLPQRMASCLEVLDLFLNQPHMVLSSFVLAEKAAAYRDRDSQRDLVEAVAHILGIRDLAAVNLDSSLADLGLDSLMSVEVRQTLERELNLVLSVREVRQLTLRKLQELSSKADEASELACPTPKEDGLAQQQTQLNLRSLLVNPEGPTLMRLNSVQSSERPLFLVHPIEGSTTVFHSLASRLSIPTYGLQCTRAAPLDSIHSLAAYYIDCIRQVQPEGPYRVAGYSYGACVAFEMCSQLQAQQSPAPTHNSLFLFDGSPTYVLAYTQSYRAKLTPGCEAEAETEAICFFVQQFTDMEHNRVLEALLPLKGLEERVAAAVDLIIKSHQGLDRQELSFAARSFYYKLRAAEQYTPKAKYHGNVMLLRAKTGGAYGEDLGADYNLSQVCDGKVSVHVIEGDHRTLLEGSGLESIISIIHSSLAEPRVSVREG
proKLK7 act – proKLK7 (human) activation, primary screen; purified proKLK7, EDANS-DABCYL substrate fluorescence; 100% is mature enzyme control, 0% vehicle; activation, % at 7 µM; 0.9% of 370,000 active; AID 652039;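 active means activation above the mean of all tested compounds plus 3 SD, computed per campaign excluding outliers beyond control limits, cut at about 13% in these data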
KLK7 act conf – proKLK7 activation, confirmation | shares compounds with proKLK7 act | purified proKLK7, EDANS-DABCYL substrate fluorescence; scaled: vehicle 0, mature enzyme 100 | activation, % at 7 µM | 68% of 3,200 active | AID 686949;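 active means activation, as change over the incubation, above the mean of all tested compounds plus 3 SD, cut at about 13% in these data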
EDANS-DABCYL int – counter-screen for kallikrein-7 activators: EDANS-DABCYL optical interference; shares compounds with proKLK7 act; EDANS-DABCYL substrate fluorescence interference, no enzyme, 4 h; solvent 0%, active enzyme control 100%; activation, % at 7 µM; 80% of 3,200 active; AID 686952;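 active means activation above the all-compound mean plus 3 SD, ignoring values outside control-based bounds, cut at about 4.8% in these data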;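 further: value is the 4 h activation minus the activation read at time zero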
EDANS interf – EDANS fluorescence interference in dose response, no enzyme; shares compounds with proKLK7 act; EDANS-DABCYL peptide fluorescence interference; EC50, µM; 20% of 250 active;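 active means compounds that raise the fluorescence signal in this interference counterscreen, with EC50 at or below 10 µM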;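 further: intact quenched peptide substrate alone read at 355 nm excitation and 520 nm emission; signal is fluorescence gain from T0 to T4 after four hours at room temperature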
A number is an active result. Shown are actives, neighbours in structure and some others; about 2.9% of the full set was active somewhere.

COc1ccc(C2Nc3ccccc3C(=O)N2NS(C)(=O)=O)c(OC)c1 (centres undefined) was read as GAA850 FXN act inactive, SMARCA2 act inactive, FAS TE block inactive, proKLK7 act 69, KLK7 act conf inactive and EDANS-DABCYL int 15.
Screening Cc1cc(=O)oc2c(CN3CCCCC3)c(O)ccc12 returned GAA850 FXN act inactive, SMARCA2 act inactive, FAS TE block inactive, proKLK7 act 118.2, KLK7 act conf 71.3 and EDANS-DABCYL int 73.2.
Screening c1cc(Nc2ncnc3sc4c(c23)CCC4)ccn1 returned GAA850 FXN act inactive, SMARCA2 act inactive, FAS TE block inactive, proKLK7 act 32, KLK7 act conf 56 and EDANS-DABCYL int 64.
`COc1cc(OC)cc(C(=O)NCC(=O)OCC(=O)N2CCc3ccccc32)c1` gave GAA850 FXN act inactive, SMARCA2 act inactive, FAS TE block inactive and proKLK7 act inactive.
`O=C(C[C@H]1C[C@H](C(=O)N2CCCCC2)[C@@]2(CCc3ccccc3)c3[nH]c4ccc(Cl)cc4c3CCN2C1=O)NCCc1ccccn1` gave GAA850 FXN act inactive and FAS TE block inactive.
Screening O=C(COC(=O)c1c[nH]c(=O)[nH]c1=O)Nc1ccccc1 returned GAA850 FXN act inactive, SMARCA2 act inactive, FAS TE block inactive and proKLK7 act inactive.
For O=C(c1ccoc1)N1CCC2(CC1)Oc1ccc(Cl)cc1C(=O)C21CC(c2ccc(Cl)cc2)=NO1 (centres undefined) the results were GAA850 FXN act inactive, SMARCA2 act inactive, FAS TE block inactive and proKLK7 act inactive.
Screening CCc1ccc2nc3nc(C)cc(C)c3c(N)c2c1 returned GAA850 FXN act inactive, SMARCA2 act inactive, FAS TE block inactive, proKLK7 act 32, KLK7 act conf 32 and EDANS-DABCYL int 40.
For Cc1ccccc1C(=O)Nc1nnc(S(=O)(=O)N(C)Cc2ccco2)s1 the results were GAA850 FXN act inactive, SMARCA2 act inactive, FAS TE block inactive and proKLK7 act inactive.
`COc1ccc(CCNC(=O)Nc2ccc3c(c2)c(=O)n(C)n3CC=C(C)C)cc1OC` gave GAA850 FXN act inactive, SMARCA2 act inactive, FAS TE block inactive, proKLK7 act 26, KLK7 act conf inactive and EDANS-DABCYL int 5.4.
For O=C(C(=O)N1CCCc2ccccc21)c1cn(CC(=O)N2CCOCC2)c2ccccc12 the results were GAA850 FXN act inactive, SMARCA2 act inactive, FAS TE block inactive and proKLK7 act inactive.
c1ccc2c(-c3cnc4cccnn34)cncc2c1 was read as GAA850 FXN act inactive, SMARCA2 act inactive, FAS TE block inactive, proKLK7 act 25, KLK7 act conf 20 and EDANS-DABCYL int 21.
CS(=O)(=O)NN1C(=O)c2ccccc2NC1c1cccc(O)c1 (centres undefined) was read as GAA850 FXN act inactive, SMARCA2 act inactive, FAS TE block inactive, proKLK7 act 63, KLK7 act conf 17 and EDANS-DABCYL int 19.
`CCCCOc1ccc(/C=C/C(=O)Nc2ccc(C(N)=O)cc2)cc1` gave GAA850 FXN act inactive, SMARCA2 act inactive, FAS TE block inactive and proKLK7 act inactive.
For COc1ccc(C(=O)COC(=O)c2ccc3c(c2)NC(=O)CS3)c(OC)c1 the results were GAA850 FXN act inactive, SMARCA2 act inactive, FAS TE block inactive and proKLK7 act inactive.
COc1ccc(NC(=O)c2nn(C)c3c2CS(=O)(=O)c2ccccc2-3)cc1 was read as GAA850 FXN act inactive, SMARCA2 act inactive, FAS TE block inactive and proKLK7 act inactive.
COCc1nnc(SCC(=O)NC(C)c2ccccc2)n1-c1ccccc1 (centres undefined) was read as GAA850 FXN act inactive, SMARCA2 act inactive, FAS TE block inactive and proKLK7 act inactive.
`O=C1C=C(c2ccccc2)C(c2ccccc2)C1O` (centres undefined) gave GAA850 FXN act inactive, SMARCA2 act inactive, FAS TE block inactive and proKLK7 act inactive.
Screening Cc1cccc(NCC(=O)NNC(=S)Nc2ccccc2)c1 returned GAA850 FXN act inactive, SMARCA2 act inactive, FAS TE block inactive and proKLK7 act inactive.
Screening C#CCOc1ccc(C2C3=C(COC3=O)Nc3cc4c(cc32)OCO4)cc1OC (centres undefined) returned GAA850 FXN act inactive, SMARCA2 act inactive, FAS TE block inactive, proKLK7 act 69, KLK7 act conf inactive and EDANS-DABCYL int inactive.
`Cc1ccc(CNC(=O)c2cc(=O)c3cc(C)ccc3o2)cc1` gave GAA850 FXN act inactive, SMARCA2 act inactive, FAS TE block inactive and proKLK7 act inactive.
For CCOC(=O)c1cc(OC(=O)c2cccs2)n(-c2ccccc2)n1 the results were GAA850 FXN act inactive and FAS TE block inactive.
For O=C(Nc1c(-c2ccc(F)c(F)c2)nc2ncccn12)C1CC1 the results were SMARCA2 act inactive, proKLK7 act 18.5, KLK7 act conf 51.6 and EDANS-DABCYL int 57.5.
For Nc1cc2nn(-c3ccccc3)nc2cc1Cl the results were GAA850 FXN act inactive, SMARCA2 act inactive, FAS TE block inactive, proKLK7 act 20.6, KLK7 act conf inactive and EDANS-DABCYL int inactive.
Screening O=C1/C(=C/c2ccco2)Oc2c1ccc(O)c2CN1CCCCC1 returned GAA850 FXN act inactive, SMARCA2 act inactive, FAS TE block inactive, proKLK7 act 14, KLK7 act conf 67 and EDANS-DABCYL int 73.
NC(=O)c1c(NC(=O)c2ccccc2)sc2c1CCC2 was read as GAA850 FXN act inactive, SMARCA2 act inactive, FAS TE block inactive, proKLK7 act 90, KLK7 act conf inactive and EDANS-DABCYL int inactive.
COc1ccc(NC(=O)Nc2ccc3c(c2)C(=O)N([C@@H](C)CO)C[C@@H](C)[C@@H](CN(C)S(=O)(=O)c2cn(C)cn2)O3)cc1 was read as GAA850 FXN act inactive, SMARCA2 act inactive, FAS TE block inactive and proKLK7 act inactive.
COCC(C)n1c(SCC(=O)N2CC(=O)Nc3ccccc32)nc2ccccc2c1=O (centres undefined) was read as GAA850 FXN act inactive, SMARCA2 act inactive, FAS TE block inactive and proKLK7 act inactive.
Screening Cc1ccccc1N=C1SC(CC(=O)Nc2ccc3ccccc3c2)C(=O)N1Cc1ccccn1 (centres undefined) returned GAA850 FXN act inactive, SMARCA2 act inactive, FAS TE block inactive and proKLK7 act inactive.
Screening COC(=O)C1=CN(Cc2ccc(OC)c(OC)c2)C=C(C(=O)OC)C1c1ccc(O)cc1 returned GAA850 FXN act inactive, SMARCA2 act inactive, FAS TE block inactive, proKLK7 act 20.6, KLK7 act conf inactive and EDANS-DABCYL int inactive.
`COC(=O)c1ccc(C2C(C(=O)c3ccc(C)o3)=C(O)C(=O)N2c2cc(C)on2)cc1` (centres undefined) gave GAA850 FXN act inactive, SMARCA2 act inactive, FAS TE block inactive and proKLK7 act inactive.
COc1ccc(CC(N)c2csc(Nc3ccc(S(C)(=O)=O)cc3)n2)cc1 (centres undefined) was read as GAA850 FXN act inactive, SMARCA2 act inactive, FAS TE block inactive, proKLK7 act 27, KLK7 act conf inactive and EDANS-DABCYL int inactive.
Nc1ccc2c(c1)nnn2-c1ccccc1 was read as GAA850 FXN act inactive, SMARCA2 act inactive, FAS TE block inactive, proKLK7 act 31.0, KLK7 act conf 44.5 and EDANS-DABCYL int 44.1.
For Cc1ccc(-c2cn3cccnc3n2)cc1 the results were GAA850 FXN act inactive, SMARCA2 act inactive, FAS TE block inactive, proKLK7 act 85, KLK7 act conf 64 and EDANS-DABCYL int 69.
